This passage reports growth results from PubChem BioAssay (NCI).

The panel holds about 83,000 compounds, 20% with a hit somewhere; the sample as a whole holds those more often.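 Cell lines were cultured in 96-well plates, exposed to a single compound concentration, and assessed for percent growth 48 hours later.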 Values without a mark were called inactive. Active and inactive are the calls of the source. The calls were made as follows: active = growth percent below 10; inactive = the rest.

Some test systems named below: HCT-15 colon; HT29 colon; SNB-75 CNS; SNB-19 CNS; U251 CNS; PC-3 prostate; SK-MEL-5 melanoma; UACC-62 melanoma; LOX IMVI melanoma; SK-MEL-28 melanoma.
Common to all, as to test: NCI-60 one-dose screen, 48 h (100 = growth as untreated, 0 = no growth, -100 = all killed)
Holding throughout (conditions): 10 µM unless noted

In the case of `CC1Cc2ccc(OCCN(C)C)cc2C1=O` (stereo not given), the growth is 108% in the assay on HCT-15 colon; 98.5% in the assay on HT29 colon; 98% in the assay with SNB-75 CNS; 106% in the assay with SNB-19 CNS; 89.5% in the assay on U251 CNS; 89.9% with PC-3 prostate. The growth is 91.6% in the assay on SK-MEL-5 melanoma, 105% in the assay on UACC-62 melanoma, 96.4% in the assay on LOX IMVI melanoma and 103% in the assay on SK-MEL-28 melanoma.
As for `CCOC(=O)C(c1ccccc1)N1C(=O)c2ccccc2C1=O` (stereo not given), the growth with HCT-15 colon is 97.3%; with HT29 colon, 102%; in the assay with SNB-75 CNS it was 91.1%; with SNB-19 CNS it was 100%; in the assay on U251 CNS, 93.8%; in the assay with PC-3 prostate, 98.4%. For the same compound, the growth in the assay with SK-MEL-5 melanoma is 100%; in the assay on UACC-62 melanoma it was 95%; with LOX IMVI melanoma, 91.4%; in the assay on SK-MEL-28 melanoma it was 99.2%.
On to `Cc1ccc(-c2cn(C/C=C3\C=CN(S(=O)(=O)c4ccccc4)CC3)nn2)cc1`, for which the growth in the assay on HCT-15 colon is 95.6%; in the assay on HT29 colon it was 124%; in the assay on SNB-75 CNS, 82.1%; in the assay with SNB-19 CNS, 93%; in the assay with U251 CNS it was 108%; in the assay on PC-3 prostate, 97.1%. Further, the growth in the assay with SK-MEL-5 melanoma is 97%; in the assay with UACC-62 melanoma, 64%; in the assay on LOX IMVI melanoma it was 97.8%; with SK-MEL-28 melanoma, 101%.
With `CC1(C)CC[C@]23CC[C@]4(C)[C@H](CC[C@@H]5[C@@]6(C)C/C(=C/c7cccnc7)C(=O)C(C)(C)[C@@H]6CC[C@]54C)[C@H]2[C@H]1OC3=O`, the growth with HCT-15 colon is 42.7% [100 µM]; in the assay with HT29 colon, 23.2% [100 µM]; in the assay on SNB-75 CNS, 19.8% [100 µM]; in the assay on SNB-19 CNS, 59.6% [100 µM]; in the assay with U251 CNS, 34% [100 µM]; in the assay on PC-3 prostate, 29.8% [100 µM]. Also, the growth in the assay on SK-MEL-5 melanoma was -44.4% [100 µM] (active); in the assay with UACC-62 melanoma, 28.4% [100 µM]; in the assay with LOX IMVI melanoma, 29.2% [100 µM]; with SK-MEL-28 melanoma, 21.4% [100 µM].
For `COc1ccc(-c2c(C)nn3c(NCCN4CCOCC4)cc(C)nc23)cc1OC`, the growth was 95.1% in the assay with HCT-15 colon; 94.4% in the assay on HT29 colon; 93.2% in the assay with SNB-75 CNS; 91.4% with SNB-19 CNS; 82.2% in the assay on U251 CNS; 89.7% in the assay on PC-3 prostate. Moreover, the growth in the assay on SK-MEL-5 melanoma was 97.2%; in the assay on UACC-62 melanoma it was 97.6%; in the assay with LOX IMVI melanoma it was 87.5%; in the assay on SK-MEL-28 melanoma it was 103%.
For `CC(C)=CC/C=C(/C)[C@H]1CC[C@]2(C)[C@@H]1CC[C@@H]1[C@@]3(C)CC/C(=N/O)C(C)(C)[C@@H]3CC[C@]12C`, the growth is 57.2% [100 µM] with HCT-15 colon; 23.2% [100 µM] in the assay on HT29 colon; 69.4% [100 µM] in the assay with SNB-75 CNS; 67.3% [100 µM] in the assay on SNB-19 CNS; 50.9% [100 µM] in the assay on U251 CNS; 29.4% [100 µM] in the assay on PC-3 prostate. The growth with SK-MEL-5 melanoma was 18.2% [100 µM]; in the assay with UACC-62 melanoma it was 43.1% [100 µM]; with LOX IMVI melanoma it was 59.6% [100 µM]; in the assay on SK-MEL-28 melanoma, 73.3% [100 µM].
For the compound `C#C[C@]1(O)CC[C@H]2[C@@H]3CC=C4c5nc(Nc6ccc(OC)cc6OC)sc5CC[C@]4(C)[C@H]3CC[C@@]21C`, the growth in the assay on HCT-15 colon was -39.1% (active); in the assay with HT29 colon, -12.8% (active); in the assay with SNB-75 CNS it was -53.6% (active); in the assay with SNB-19 CNS it was 31.2%; in the assay on U251 CNS it was -2.51% (active); in the assay with PC-3 prostate it was -3.17% (active). Further, the growth is -92.2% (active) in the assay on SK-MEL-5 melanoma, -36.8% (active) with UACC-62 melanoma, -78.3% (active) with LOX IMVI melanoma and -49.1% (active) with SK-MEL-28 melanoma.
As for `Cn1cc(-c2nnc(-c3cn(C)c4ncc(Br)cc34)s2)c2cc(Br)ccc21`, the growth with HCT-15 colon is 98.4%; in the assay on HT29 colon it was 100%; with SNB-75 CNS, 64.3%; with SNB-19 CNS, 94.9%; with U251 CNS, 85.2%; in the assay with PC-3 prostate it was 90.3%. For the same compound, the growth with SK-MEL-5 melanoma is 93.1%; in the assay on UACC-62 melanoma, 86.7%; with LOX IMVI melanoma it was 95.8%; in the assay on SK-MEL-28 melanoma, 95.9%.
As for `COc1ccc(NC(=O)Nc2ccc(-c3cccnc3)cc2N2CCC(CO)CC2)cc1`, the growth with HCT-15 colon is 43.7%; in the assay with HT29 colon, 9.77% (active); in the assay with SNB-75 CNS it was 51.3%; in the assay on SNB-19 CNS, 49.3%; in the assay with U251 CNS, 33%; in the assay with PC-3 prostate, 83.7%. Further, the growth was -38.3% (active) with SK-MEL-5 melanoma, 68.7% with UACC-62 melanoma, 71.9% with LOX IMVI melanoma and 18.7% with SK-MEL-28 melanoma.
`CCOc1cc(NC(=O)c2ccccc2)c(OCC)cc1N`: the growth is 111% in the assay with HCT-15 colon; 121% in the assay on HT29 colon; 106% in the assay with SNB-75 CNS; 105% with SNB-19 CNS; 106% with U251 CNS; 104% with PC-3 prostate. The growth with SK-MEL-5 melanoma is 107%; with UACC-62 melanoma, 106%; in the assay with LOX IMVI melanoma, 100%; in the assay on SK-MEL-28 melanoma it was 118%.
Consider `CSc1nc(=S)c2nc(SC)n(-c3ccccc3)c2[nH]1`, for which the growth was 106% with HCT-15 colon; 92.3% in the assay with HT29 colon; 94.8% with SNB-75 CNS; 100% in the assay on SNB-19 CNS; 93.5% in the assay with U251 CNS; 82.3% in the assay on PC-3 prostate. For the same compound, the growth in the assay on SK-MEL-5 melanoma was 98.5%; in the assay with UACC-62 melanoma it was 90.3%; in the assay on LOX IMVI melanoma, 90.9%; with SK-MEL-28 melanoma, 108%.
Turning to `CN(C)C(=S)Sc1ccc([N+](=O)[O-])cc1[N+](=O)[O-]`, the growth in the assay on HCT-15 colon was 5.29% (active); in the assay with HT29 colon, -16.6% (active); in the assay with SNB-75 CNS it was 57.4%; with SNB-19 CNS, 83.2%; with U251 CNS, 6.55% (active); in the assay with PC-3 prostate, 28.1%. The growth in the assay with SK-MEL-5 melanoma was 17.2%; with UACC-62 melanoma, 33.5%; with LOX IMVI melanoma, -4.79% (active); in the assay on SK-MEL-28 melanoma, 75.1%.
